# ELG1 DNA repair – ELG1-dependent DNA repair inhibition; HEK293T ELG1-luciferase reporter, luminescence, 16 h; DNA damage induced by 5-fluorouridine; Potency, µM (series often up to 46.1 µM), inactives show at the top dose activity change, negative = inhibition, hits mostly inhibitors; 330,000 tested, 2.3% active; AID 504467; further: potency means the concentration at half of the fitted maximal effect; nearly all actives have a fitted effect of over 55% in size
#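 In this reporter screen, reduction of luminescence relative to DMSO vehicle indicated activity. Compounds and 5-fluorouridine were added together to 2,000 cells per well, incubated for 16 hr at 37 °C, then developed with ONE-Glo.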
# RORg inh – ROR gamma (mouse) transcription inhibition. P51450. Drosophila S2 Gal4-RORgamma UAS-luciferase reporter, 20 h. Potency, µM (top dose mostly 53.6 µM), for the others: top-dose activity change, negative = inhibition, hits mostly inhibitors. 310,000 tested, 5.4% active. AID 2551; further: potency means the concentration at half of the fitted maximal effect; nearly all actives have a fitted effect of over 60% in size
# Target sequence (P51450 whole entry, looked up, the tested form may be a part): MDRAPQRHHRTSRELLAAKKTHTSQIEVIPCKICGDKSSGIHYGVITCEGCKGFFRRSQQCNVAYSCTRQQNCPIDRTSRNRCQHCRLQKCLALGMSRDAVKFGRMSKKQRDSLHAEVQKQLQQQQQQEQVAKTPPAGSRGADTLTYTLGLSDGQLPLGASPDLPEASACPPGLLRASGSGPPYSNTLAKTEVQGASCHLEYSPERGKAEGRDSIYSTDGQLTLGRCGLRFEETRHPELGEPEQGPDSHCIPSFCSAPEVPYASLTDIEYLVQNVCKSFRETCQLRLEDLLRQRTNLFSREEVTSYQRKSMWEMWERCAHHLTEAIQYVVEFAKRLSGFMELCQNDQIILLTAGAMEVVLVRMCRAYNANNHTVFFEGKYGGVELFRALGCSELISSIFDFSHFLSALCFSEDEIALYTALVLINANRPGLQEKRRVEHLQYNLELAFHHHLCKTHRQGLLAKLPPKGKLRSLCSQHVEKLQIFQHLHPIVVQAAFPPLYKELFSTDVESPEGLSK
#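 In this cell-based reporter format, copper sulfate (700 uM final) drives Gal4–ROR gamma fusion expression from a metallothionein promoter in Drosophila Schneider cells; compounds preincubated 1 hr, reporter read after 20 hr at ambient temperature.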
# IL-1B inflam inh – inflammasome signaling inhibition, IL-1 beta readout. THP-1 LPS/ATP IL-1B secretion, AlphaLISA, 16 h; active compounds read low. activity change, % at 57.5 µM. 360,000 tested, 4.7% active. AID 743279; in the data active means activity change below about -50%; inconclusive means mostly about -30% to -49%
#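 Secreted IL-1B measured by AlphaLISA bead assay after 16 h compound exposure of THP-1 cells; compounds (final up to 57.5 uM) added 1 h before LPS (250 ng/mL) and ATP (1.25 mM) stimulation; lower signal means less secretion.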
# DT40 TDP1 no CPT – qHTS for Inhibitors of human tyrosyl-DNA phosphodiesterase 1 (TDP1): qHTS in cells in absence of CPT. Potency, µM (highest dose often 46.2 µM), without a hit: at the highest dose activity change, negative = growth inhibition, hits mostly inhibitors. 420,000 tested, 15% active. DT40 Tdp1-/- hTDP1 cells, no CPT, ATP luminescence, 48 h. AID 686978, 2013; further: potency means the concentration at half of the fitted maximal effect; nearly all actives have a fitted effect of over 55% in size
#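 Stably hTDP1-transfected Tdp1-null chicken DT40 cells were treated with library compounds minus camptothecin and grown for at least 48 hr at 37 °C, after which cellular ATP was quantified by luminescence.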
# VP16 counter – counter-screen for ROR gamma inhibitors: Gal4-VP16 reporter. Drosophila S2 Gal4-VP16 UAS-luciferase, luminescence, 20 h. Potency, µM (series often up to 53.6 µM), for the others: top-dose activity, negative = inhibition, most hits filed as inhibitors. 310,000 tested, 3.5% active;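 further: Gal4-VP16 expression switched on by copper sulfate through the metallothionein promoter; potency means the concentration at half of the fitted maximal effect; nearly all actives have a fitted effect of over 50% in size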
# TDP1 cell CPT – growth inhibition of DT40 Tdp1-/-;hTDP1 cells with camptothecin (screen for TDP1 inhibitors); 420,000 tested, 12% active; chicken DT40 Tdp1-/-;hTDP1 cells + 20 nM CPT, ATP luminescence, 48 h; Potency, µM (doses to about 46.2 µM), without a hit: at the top dose activity change, negative = growth inhibition, most hits filed as inhibitors; further: potency means the concentration at half of the fitted maximal effect; nearly all actives have a fitted effect of over 55% in size
#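 Chicken DT40 Tdp1-/- cells stably complemented with human TDP1 were seeded at 400 cells/well in medium containing 20 nM camptothecin, exposed to pin-transferred compounds, and grown at 37 °C for at least 48 hr. Viability was read as ATP luminescence.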
# * marks the source's active call; other numbers are inactive results; ? = inconclusive; . = no result shown; ! = repeats disagree; [ ] = remark or other dose. Compounds with a hit are over-represented: about 21% of the library has one in this group of screens. Unless noted, the call rests on the fitted dose curve; in most records, active means well fitted curve in the direction sought with a large enough effect; inconclusive means small, poorly fitted or top-dose-only effect, or another doubt; inactive means no such curve, though single readings can be large; an effect the other way counts as inactive or inconclusive. On the % scale 0 is the no-effect control and ±100 the full control effect.
SMILES,ELG1 DNA repair,RORg inh,IL-1B inflam inh,DT40 TDP1 no CPT,VP16 counter,TDP1 cell CPT
CN(C)c1cccc(C(=O)Nc2ccc(S(=O)(=O)Nc3nccs3)cc2)c1,21.9%,.,-6.1,-6.7%,.,7.7%
CCN(CC(=O)Nc1cccc(S(=O)(=O)N(C)c2ccccc2)c1)Cc1ccccc1,?,.,4.7,?,.,18.4µM*
COC(=O)c1ccc(Cn2cnc3c(Cl)ncnc32)cc1,.,.,-93.7*,?,.,?
Cc1cccc(N=N/C(=C\O)C(=O)c2cccs2)c1,20.6µM*,44.0%,-67.3*,?,-7.8%,?
O=C(N/N=C/c1ccc2c(c1)OCO2)c1cc(-c2ccc(F)cc2)nc2ccccc12,-1.2%,?,-1.2,9.2µM*,?,14.6µM*
CCCC(=O)Nc1cc(C(=O)O)ccc1S(=O)(=O)c1ccc(C)cc1,3.7%,0.2%,18.5,5.2%,1.3%,5.0%
O=C(N/N=C\c1ccc2c(c1)OCO2)c1ccco1,?,-43.6%,14.5,?,-25.0%,?
CCC(C)NC(=O)c1ccc(N2CC3CC(C2)c2cccc(=O)n2C3)c(NC(=O)c2c(F)cccc2F)c1 (stereo not given),.,.,-16.1,?,.,?
O=C(CSc1cccc2cccnc12)Nc1ccccc1F,13.4%,?,-1.2,?,?,?
C[C@@]12C(=O)N(Cc3ccccc3)CC(=O)N1[C@H]1c3cc(Cl)ccc3OC[C@@H]1[C@@H]2c1ccccc1,-19.6%,.,-27.9,18.4µM*,.,?
CC(=O)NC(=S)Nc1ccccc1N1CCCCC1,-7.1%,2.51µM*,26.1,-15.3%,7.08µM*,-6.1%
COc1ccc(N2CCN(C(=O)COC(=O)c3oc4ccccc4c3C)CC2)cc1,?,.,4.8,16.4µM*,.,20.6µM*
O=c1cc(N2CCNCC2)oc2c(-c3ccccc3)cccc12,.,-6.5%,.,.,-13.9%,.
Cc1ccc(Nc2nnc(SCC(=O)Nc3cccnc3Cl)s2)cc1C,-2.9%,-41.3%,?,?,-26.2%,?
CCOc1ccc(CNC(=O)c2ccc3nc(CC)c(CC)nc3c2)cc1,.,.,.,18.4µM*,.,16.4µM*
CCCCCNC(=O)C(CCc1ccccc1)n1c(=O)c(-c2cc3ccccc3[nH]2)nc2ccccc21 (stereo not given),.,.,34.7,?,.,?
CC(C)c1cnc2c(c1SCC(=O)c1ccc(Cl)cc1)c(=O)n(C)c(=O)n2C,.,.,.,23.1µM*,.,18.4µM*
C(=C\c1ccccc1)/CN1CCN(C(c2cccs2)c2nnnn2-c2ccc3c(c2)OCCO3)CC1 (stereo not given),.,.,-19.6,23.1µM*,.,?
CCCCC[C@@H](/C=C/C1C(=O)C=C[C@H]1C/C=C\CCCC(=O)OC)OC(C)=O (stereo not given in full),.,.,-100.9*,6.51µM*,.,9.2µM*
Cc1ccccc1-c1nnc(CN2CCN(c3cccc(C)c3C)CC2)o1,.,.,.,-25.8%,.,-20.3%
CN(CCOc1ccc(C[C@H](Nc2ccccc2C(=O)c2ccccc2)C(=O)O)cc1)c1ccccn1,.,38.4%,.,-6.5%,1.3%,0.9%
Cc1ccccc1Cn1c2ccccc2c2cnn(CC(=O)NCCCN3CCOCC3)c(=O)c21,-6.6%,5.7%,-71.6*,-21.8%,-6.6%,?
COc1ccc2nc(C)cc(NCc3ccc(F)cc3)c2c1,?,-3.9%,-78.8*,23.1µM*,-0.5%,?
COc1ccccc1N1CCN(C(=O)c2nn(C)c3c2CS(=O)(=O)c2ccccc2-3)CC1,-0.8%,-0.9%,2.2,?,3.0%,?
C=CCn1c(Oc2cccc(C)c2)nc2c1c(=O)n(C)c(=O)n2C,?,6.3%,32.7,?,18.3%,-27.1%
SMILES,ELG1 DNA repair,RORg inh,IL-1B inflam inh,DT40 TDP1 no CPT,VP16 counter,TDP1 cell CPT
COc1ccc(-c2noc(CNC(=O)c3ccccc3Br)n2)cc1,.,.,.,-20.9%,.,-15.6%
CCN(CC)S(=O)(=O)c1cccc(NC(=O)CN(C)Cc2cccc(OC)c2)c1,?,1.6%,29.1,23.1µM*,-7.7%,?
COc1ccccc1N1CCN(C(=O)CCNS(=O)(=O)c2cc(Br)cnc2N)CC1,5.1%,12.9%,1.9,?,-2.7%,18.4µM*
Brc1cccc(-c2nc3c4ccccc4ccn3c2Cc2ccccc2)c1,.,.,6.8,?,.,20.6µM*
CC1CCC2CC1C2(C)C (stereo not given),.,-1.4%,.,.,-3.4%,.
COC(=O)c1sccc1S(=O)(=O)N1CCC(n2c(CC3CCCC3)nc3cccnc32)CC1,.,.,.,-14.8%,.,1.5%
O=C(/C(=N/N=C/c1ccc(O)c(O)c1)c1ccccc1)c1ccccc1,-26.1%,-24.6%,-75.7*,8.2µM*,?,7.31µM*
CCN(CC)C(=O)[C@H]1CC(CC(=O)NCCC2=CCCCC2)C(=O)N2CCc3c([nH]c4ccccc34)[C@]12C (stereo not given in full),-28.4%,.,-16.2,23.1µM*,.,23.1µM*
COc1ccc2oc(=O)c(-c3nc4ccc(C)cc4[nH]3)cc2c1,.,.,.,1.46µM*,.,1.03µM*
CC1CCN(C(=O)c2ccc(NS(=O)(=O)c3cccc4cccnc34)cc2)CC1,-24.9%,44.2%,-19.8,?,5.5%,?
CCOC(=O)c1cccc(NS(=O)(=O)c2c(C)[nH]c(=O)[nH]c2=O)c1,1.0%,9.9%,24.5,8.7%,1.4%,1.3%
Cc1cccc(C)c1NC(=S)N/N=C/c1ccc(OCCC(C)C)cc1,?,1.58µM*,?,7.31µM*,2.82µM*,9.2µM*
O=C(NCc1ccncc1)[C@@H]1CCCN1C(=O)[C@@H]1CCCN1C(=O)c1ccccc1Cl,.,.,43.5,-12.2%,.,?
CN1CCN(C(=O)/C=C/c2ccc3c(c2)OCO3)CC1,?,-12.7%,-5.6,2.0%,-15.5%,-6.9%
CCC(=O)Nc1cccc(-c2nc3ncccc3o2)c1C,3.4%,-16.0%,4.1,14.8%,2.2%,2.0%
CC(C)CC(=O)N1c2nc(C(C)C)nn2C2(CCCCC2)[C@@H]2CCCC[C@@H]21,.,.,.,?,.,3.7%
